Laboratory results published in the supplement of paper PMC10498489.
About 330 (14%) of roughly 2,300 compounds showed activity.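 How the source made its calls: active = median modified Z-score above 1.96; inactive = 1.96 or below.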 The list is a sample of the results.

tested on: HepG2 Srxn1-GFP reporter cells (+30 nM CDDO-Me); assay: Srxn1-GFP intensity median modified Z-score relative to plate median; higher = stronger NRF2 / oxidative stress reporter activation, active = hit call of the paper; details: 10 µM; exposure time: 24h
Method in brief: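 Values give the median, over replicates, of the modified Z-score of GFP intensity on each plate. HepG2 Srxn1-GFP BAC reporter cells were co-treated for 24 h with an NRF2 activator at 30 nM and compound at 10 μM (≤0.1% DMSO) in three replicate plates, then analysed per cell for cytoplasmic GFP on confocal images with at least 100 cells. Scaling used 1.4826 × median absolute deviation.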

Compound	Srxn1-GFP intensity median modified Z-score
CCC(C)(C)O [euspeclibcmpd964]	-0.585 (inactive)
C#CC(C)(O)CC (stereo not drawn) [euspeclibcmpd1276]	1.99 (active)
CC1C(=O)O[C@@H]2CCN3CC=C(COC(=O)[C@](C)(O)[C@]1(C)O)[C@H]23 (stereo partly drawn) [euspeclibcmpd1632]	-0.339 (inactive)
N=c1[nH]c(=N)[nH]c(=NC2CC2)[nH]1 [euspeclibcmpd1229]	-0.282 (inactive)
CNC(=O)Oc1ccccc1OC(C)C [euspeclibcmpd1026]	-0.0719 (inactive)
c1ccc2c(c1)sc1ccccc12 [euspeclibcmpd88]	3.54 (active)
c1ccc2c(c1)oc1ccccc12	0.352 (inactive)
C#CC1(O)CCC2C3CC=C4CC(=O)CCC4(C)C3CCC21C (stereo not drawn) [euspeclibcmpd545]	-0.576 (inactive)
CN1C2C[C@H](OC(=O)C(CO)c3ccccc3)C[C@@H]1[C@@H](O)C2 (stereo partly drawn) [euspeclibcmpd1244]	-0.443 (inactive)
CC(C)CC(N(C)C)C1(c2ccc(Cl)cc2)CCC1 (stereo not drawn) [euspeclibcmpd2026]	-0.299 (inactive)
O=c1cccc2n1C[C@H]1CNCC2C1 [euspeclibcmpd1159]	0.6 (inactive)
C[N+]1(C)C2CC(OC(=O)C(CO)c3ccccc3)CC1C1OC12 (stereo not drawn) [euspeclibcmpd193]	-0.176 (inactive)
O=C(O)C1CCN1 (stereo not drawn)	1.24 (inactive)
C[N+](C)(C)CCCCCCCCCC[N+](C)(C)C [euspeclibcmpd902]	4.92 (active)
NCC1(CC(=O)O)CCCCC1 [euspeclibcmpd872]	-0.0794 (inactive)
CN(C(=O)Oc1cccc2cccnc12)c1ccccc1	5.69 (active)
COc1cc(OC)c2c(c1)O[C@H](c1ccc(OC)c(OC)c1)[C@@H](O)C2 [euspeclibcmpd1381]	-0.52 (inactive)
COc1cc2c(cc1-c1cc3cc4ccoc4cc3oc1=O)OCO2 [euspeclibcmpd1721]	0.147 (inactive)
C[C@]12CCC3C(CC[C@H]4CC(=O)CC[C@]34C)C1CCC2=O (stereo partly drawn) [euspeclibcmpd1450]	-0.253 (inactive)
N#CC(O[C@@H]1O[C@H](CO[C@@H]2O[C@H](CO)[C@@H](O)[C@H](O)[C@H]2O)[C@@H](O)[C@H](O)[C@H]1O)c1ccccc1 (stereo partly drawn) [euspeclibcmpd1342]	-0.305 (inactive)
O=C(N/N=C/c1ccc([N+](=O)[O-])o1)c1cc([N+](=O)[O-])cc([N+](=O)[O-])c1O [euspeclibcmpd462]	3.58 (active)
Cc1nccc2c1[nH]c1ccccc12 [euspeclibcmpd1462]	-0.275 (inactive)
COc1ccc2c(c1)[nH]c1c(C)nccc12 [euspeclibcmpd1501]	1.98 (active)
